Measured values taken from PubChem BioAssay (NCI).
The panel holds about 83,000 compounds, 20% with a hit somewhere; the sample as a whole holds those more often.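 Single-concentration screen, 48 h exposure, 96-well plates. Endpoint: percent growth. Below 10 = active.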 Unmarked numbers belong to inactive results. Activity calls are given as the source filed them.

System: HL-60(TB) leukemia
Experiment: NCI-60 one-dose screen, 48 h (100 = growth as untreated, 0 = no growth, -100 = all killed)
Settings: 10 µM unless noted

| SMILES | growth |
| --- | --- |
| O=C(N/N=C/c1ccc(-c2ccc(O)cc2)o1)c1[nH]c2ccc(Br)cc2c1-c1ccccc1 | -20.6% (active) |
| Clc1ccc(-c2ccc(OCCCN3CCN(c4ccncc4)CC3)cc2)cc1 | -13.9% (active) |
| COc1cc2c3c(n(CCCNC(C)C)c(=O)c2cc1OC)-c1nc2c(cc1C3=O)OCO2 | 71.6% |
| COc1ccccc1[C@H]1C(C(=O)c2ccc(Cl)cc2)C2(N[C@@H]1c1ccccc1)C(=O)Nc1ccccc12 (stereo partly drawn) | -29.6% (active) |
| CSc1ccc(C(=O)Nc2ccc3nn(/C(C#N)=C/c4ccccn4)nc3c2)cc1 | -21.9% (active) |
| COc1ccc2c(c1)c(/C=N/Nc1ccc3ccccc3n1)cn2C | -57.7% (active) |
| Cc1ccc(NC(=O)N/N=C/c2c[nH]c3ccccc23)c(C)c1 | 1.73% (active) |
| O=C1NC(=NC23CC4CC(CC(C4)C2)C3)N/C1=C\c1ccc2ncsc2c1 | -16.1% (active) |
| COc1ccc2c(c1)C(Sc1ccc(Cl)cc1)c1c(nc(N)c(C#N)c1N)O2 (stereo not drawn) | 44.8% |
| COc1ccc2nc(NC(=O)c3ccc(N(C)C)cc3)sc2c1 | 51.5% |
| O/N=C(\CSc1nnc(-c2c[nH]c3ccccc23)n1-c1ccccc1)c1ccc(Br)cc1 | -36.3% (active) |
| COc1ccc2nc(Cl)c(-c3cc(-c4ccccc4)nc(=S)[nH]3)cc2c1 | 19.6% |
| COc1ccc(NC(=O)[C@H](CO)NC(=O)OC(C)(C)C)cc1C(=O)Nc1cccc(C2CC(=O)c3c(cc(OC)c(OC)c3OC)O2)c1 (stereo partly drawn) | 58.1% |
| CC[C@@]12CC(C(=O)OC)=C3Nc4cc5c(cc4[C@@]34CCN(C[C@H]3O[C@H]31)[C@@H]24)[C@@H]1[C@H](O5)[C@@H](O)[C@@]2(CC)CC(C(=O)OC)=C3Nc4cc(O)ccc4[C@@]34CCN1[C@@H]24 | -39.1% (active) |
| Nc1nnc(-c2cncc(Br)c2)c(-c2c[nH]c3ccc(Cl)cc23)n1 | 64.3% |
| O=C(Nc1nc2ccc([N+](=O)[O-])cc2s1)Nc1ccc(Cl)cc1Cl | 50.1% |
| CN1C/C(=C\c2ccc(O)cc2O)c2[o+]c3cc(O)ccc3cc2C1 | 46.8% |

| SMILES | growth |
| --- | --- |
| O=C(Nc1nc2ccccc2s1)c1ccc(Br)cc1 | 99.1% |
| CC[C@]12C=CCN3CC[C@]4(C(=C(C(=O)OC)C1)Nc1cc(OC)c([C@@H]5[C@H]6O[C@H]6[C@@]6(CC)CC(C(=O)OC)=C7Nc8cc(OC)ccc8[C@@]78CCN5[C@@H]68)cc14)[C@@H]32 | 25% |
| COc1ccc(-c2cc(C(=O)OCc3ccc(Br)cc3)nn2-c2ccc(S(C)(=O)=O)cc2)cc1OC | 83.6% |
| O=C(C1=CNC(=S)NC1c1ccc(O)cc1)c1cc2ccccc2oc1=O (stereo not drawn) | 79.5% |
| CCCCNc1ccc2c3c(cccc13)C(=O)N(c1cccc(-c3nn(-c4ccccc4)cc3-c3nc4ccccc4s3)c1)C2=O | 106% |
| COc1cc2c3c(n(CCCN4CCC[C@@H]4CO)c(=O)c2cc1OC)-c1cc2c(cc1C3=O)OCO2 | -15.4% (active) |
| CC(C)c1sc(NC(=O)c2cc(NC(=O)c3cc(NC(=O)c4cscn4)cn3C)cn2C)nc1C(=O)NCCCN(C)C | -22.6% (active) |
| COc1ccc(-c2ccc(SCC(=O)Nc3ccc(S(N)(=O)=O)cc3Br)nn2)cc1 | 94.9% |
| Cn1cc(-c2cc(N)n3nc(-c4cn(C)c5ccccc45)cc3n2)c2cc(Br)ccc21 | -32.3% (active) |
| C[C@H]1[C@@H](CC(=O)N[C@@H](Cc2coc3ccccc23)B(O)O)O[C@@H]2OC3(C)CC[C@H]4[C@H](C)CC[C@@H]1[C@@]24O3 | 11.2% |
| CCOc1ccc(Nc2nc3ccccc3nc2Nc2ccc(OCC)cc2)cc1 | 31.4% |
| O=C(O)CCN1C(=O)/C(=C/C=C/c2ccc([N+](=O)[O-])o2)SC1=S | -11% (active) |
| CCOC(=O)C1=C(N)N(c2ccccc2)C2=C(C(=O)CC(C)(C)C2)C1c1ccc([N+](=O)[O-])cc1 (stereo not drawn) | 92.9% |
| COc1cc(/C=C/C(=O)c2ccc(S(=O)(=O)NCCNc3nc(N(C)C)nc(N4CCOCC4)n3)cc2)cc(OC)c1OC | -64.8% (active) |
| COc1ccc(C(=O)/C=C/c2ccc3c(c2)OCCO3)cc1S(N)(=O)=O | 95.1% |
| COC(=O)CC1CC1C1Cc2c(nc(N(C)S(C)(=O)=O)nc2C(C)C)-c2ccc(F)cc21 (stereo not drawn) | 58.7% |
